# Source: PubChem
# In the library only some 2.3% were active in any assay of this set; here they are far more common.
# TAG inh = inhibitors of triacylglycerol accumulation, primary screen, cell-based, uHTS, fluorescence, H9c2. inhibition, % at 12.5 µM. H9c2 cells, Nile Red lipid (TAG) fluorescence; cells loaded with 200 µM oleic acid. 230,000 compounds, 0.66% hits;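 active = pattern-corrected inhibition of lipid staining of at least 50% with the nuclear-stain viability signal not falling by more than 50%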;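 note: 0% = DMSO wells and 100% = triacsin C control wells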
# 697 NFkB inh = inhibitors of PMA/ionomycin-induced NF-kB reporter, 697 cells, primary screen, B-cell NF-kB inhibitor project, cell-based, luminescence, uHTS; 697 B-cell NF-kB luciferase reporter, 16 h; inhibition, % at 4 µM; 330,000 compounds, 0.33% hits; AID 435022, 2010; in the data active = inhibition above about 35%
# Gli-Sufu antag = Gli-Sufu pathway antagonists, primary screen, luciferase luminescence, Sufu-KO-LIGHT cells, uHTS. Sufu-KO-LIGHT fibroblasts, Gli luciferase reporter luminescence. inhibition, % at 5 µM. 340,000 compounds, 0.74% hits;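 active = inhibition above about 55%, limit read from the data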;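 note: 0% = DMSO-treated cells and 100% = wells with medium but no cells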
# aSyn 5UTR inh = MLPCN primary screen, SNCA 5' untranslated region; inhibition, % (tested at 7.5 µM); alpha-synuclein 5'UTR reporter, inhibitor activity; 300,000 compounds, 0.82% hits; in the data active = inhibition above about 60%;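 note: H4 neuroglioblastoma cells stably carrying SNCA 5'UTR luciferase fusion; 0% = DMSO wells and 100% = positive control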
# Shn3 3UTR inh = reduction of Shn3 3'UTR firefly luciferase signal, primary screen, Schnurri-3 inhibitor project, cell-based, Clone20 osteoblasts, set 2; Clone20 osteoblast Shn3 3'UTR firefly luciferase, 24 h; inhibition, % at 12.5 µM; 360,000 compounds, 0.52% hits; AID 588674, 2011;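 active = mean inhibition of at least 75% with every replicate also reaching 75%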;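 note: 0% = median of neutral control wells and 100% = pilot-screen positive control compound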
# Jurkat NFkB inh = inhibitors of induced NF-kB luciferase reporter, primary screen, TCR NF-kB activation inhibitor project, cell-based, luminescence, uHTS; 330,000 compounds, 0.53% hits; Jurkat, PMA/ionomycin-induced NF-kB luciferase reporter; inhibition, % at 4 µM; in the data active = inhibition above about 50%
# Gli antag conf = Gli-SUFU pathway antagonists, confirmation, single concentration, luciferase luminescence, Sufu-KO-LIGHT cells; shares compounds with Gli-Sufu antag; Gli luciferase reporter; inhibition, % at 5 µM; 2,500 compounds, 40% hits; AID 602428, 2012;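 active = mean inhibition at 5 µM reaching about 45%, limit read from the data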;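 note: plate controls were DMSO-treated cells for no effect and wells lacking cells for full effect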
# SufuKO cytotox = cytotoxicity in Sufu-KO-LIGHT cells, confirmation, cytotoxicity control for Gli-SUFU antagonist project, cell-based, ATP luminescence, single concentration; shares compounds with Gli-Sufu antag; cytotoxicity, % at 5 µM; 2,500 compounds, 32% hits; AID 651994, 2013;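 active = mean cytotoxicity at 5 µM above about 25%, limit read from the data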;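 note: cells exposed to compound overnight for roughly 16 to 18 hours; plate controls were DMSO wells with cells for no effect and medium without cells for full effect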
# Wnt3a counter = Wnt3a reporter signal inhibition, confirmation, counter-screen for Gli-SUFU antagonist project, Wnt-LIGHT cells, luminescence, single concentration | shares compounds with Gli-Sufu antag | Wnt3a-driven luciferase reporter | AID 651995, 2013 | 2,500 compounds, 20% hits | inhibition, % at 6.25 µM;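 active = mean inhibition above about 25%, limit read from the data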
# Starred values were filed as active, the others as inactive; · = not tested or not shown.
SMILES,TAG inh,697 NFkB inh,Gli-Sufu antag,aSyn 5UTR inh,Shn3 3UTR inh,Jurkat NFkB inh,Gli antag conf,SufuKO cytotox,Wnt3a counter
CCc1cccc(CC)c1NC(=O)CNCc1cccs1,·,6,-16,6,1,-17,·,·,·
Cn1c(CNC(=O)CNC(=O)c2ccccc2F)cc(=O)n(C)c1=O,·,-15,53,4,12,14,4,12,-23
COc1ccc2[nH]cc(CCNC(=O)C3CC(=O)N(c4ccc(Cl)cc4)C3)c2c1 (stereo not drawn),·,-25,-17,16,-3,-10,·,·,·
CCn1c(=O)c2cc(C(=O)NCC(OC)OC)sc2c2ccccc21,·,22,50,-15,14,-5,29,2,3
O=[N+]([O-])c1ccc(N/N=C/c2sc(N3CCOCC3)nc2-c2ccccc2)c(S(=O)(=O)Nc2ccc(Cl)cc2)c1,·,·,90*,76*,91*,·,90*,3,72*
CCCCN(CCCC)c1nc(OC)nc(-n2nnc(C(C)=O)c2C)n1,5,-46,52,35,17,0,23,27*,-31
CCCCNC(=O)C1(C)CCN1C(=O)c1cc(-c2cccs2)oc1C (stereo not drawn),1,·,·,·,33,·,·,·,·
CC1CC(C)CN(S(=O)(=O)c2ccc(C(=O)N3CCN(c4ccccc4)CC3)cc2)C1 (stereo not drawn),·,6,·,-5,43,17,·,·,·
CCc1nc(N)nc(N)c1-c1ccc(N(C)Cc2ccccc2)c([N+](=O)[O-])c1,17,·,63*,·,83,·,49*,21,17
CC(=O)c1ccc(NC(=S)N2CC(C)CC(C)C2)cc1 (stereo not drawn),·,-16,1,-25,6,-4,·,·,·
Cc1nc2ccccc2n1Cc1ccccc1,·,-12,20,-46,49,6,·,·,·
O=C(NC1CCCCC1)C(c1cccs1)N(C(=O)C(F)(F)F)c1ccccc1 (stereo not drawn),·,11,-2,12,1,14,·,·,·
O=C(CSc1nc2c([nH]c3ccccc32)c(=O)n1-c1ccccc1)N1CCOCC1,23,-24,8,10,22,-29,·,·,·
O=C(Cc1cccs1)Nc1cccc(-c2nc3ccccc3o2)c1,4,-21,99*,-42,4,-8,20,14,-6
Cc1cc(Nc2ccc([N+](=O)[O-])cc2)c2ccccc2n1,·,-12,56*,-1,32,-4,38,13,3
Cc1c(NC(=O)CSCc2ccc(Cl)cc2Cl)cccc1C(=O)O,·,-24,17,-16,-26,-3,·,·,·
CCn1c(-c2nonc2NC(=O)c2ccccc2)nc2ccccc21,·,-129,70*,52,-49,-32,27,12,24
CCN(CC)S(=O)(=O)c1cccc(C(=O)N/N=C/c2cccc(O)c2O)c1,26,-48,71*,66*,90*,5,51*,48*,36*
Cc1cccc(N2CCN(C(=O)c3cc(S(=O)(=O)N4CCOCC4)cn3C)CC2C)c1 (stereo not drawn),·,2,58*,-8,-24,2,14,1,10
Cc1cc(C)n(C(C)CC(=O)Nc2ccc(-c3ccno3)cc2)n1 (stereo not drawn),·,-27,56*,-2,-7,1,16,-1,-16
CC1(C)Cc2c(sc3nc(-c4ccccc4)n(N)c(=O)c23)CO1,11,-15,74*,-48,-3,-15,6,-7,-74
Cc1ccsc1C1C(C#N)=C(N)Oc2n[nH]c(C)c21 (stereo not drawn),1,20,65*,-13,11,0,21,3,10
